Screen size: about 65,000 compounds; about 120 (0.18%) were called active. Cut-off read from the data, not from the text of the source: active = z-score below about -3; inactive = the rest. The full list was thinned out, with actives kept by preference.
target: Genome polyprotein (West Nile virus) (UniProt P06935); experiment: West Nile NS2B-NS3 proteinase blockers – biochemical, fluorogenic substrate, primary screen (AID 577); settings: WNV NS2B-NS3 protease, fluorogenic substrate Ex360/Em465; stronger effect = lower value
Sequence (P06935 1371-1501 limits assumed): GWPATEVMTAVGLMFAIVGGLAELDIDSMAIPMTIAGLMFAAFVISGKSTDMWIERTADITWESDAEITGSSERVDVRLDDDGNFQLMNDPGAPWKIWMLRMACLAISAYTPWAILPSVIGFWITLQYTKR
Sequence (P06935 1502-1679 limits assumed): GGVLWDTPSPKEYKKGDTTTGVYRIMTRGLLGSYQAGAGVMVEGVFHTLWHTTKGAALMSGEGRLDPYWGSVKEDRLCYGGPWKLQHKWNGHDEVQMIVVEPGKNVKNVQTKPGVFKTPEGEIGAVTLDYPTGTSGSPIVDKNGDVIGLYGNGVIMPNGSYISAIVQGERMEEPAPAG

z-score, inactive:
CCOC(=O)C1=C(CNC2CCCCC2)NC(=O)NC1c1cc(C)ccc1C (stereo not drawn) -0.35
COc1ccc(C)c2sc(=NC(=O)c3ccc(C#N)cc3)n(C)c12 0.36
CCc1nc2oc3ccccc3c(=O)c2c(=O)n1Cc1ccc(OC)cc1 -0.51
O=C(CN1C(=O)COc2ccccc21)Nc1ccc(F)cc1 1.4
CCn1cc(C(=O)N2CCN(C3CCCCC3)CC2)c2cc(OC)c(OC)cc2c1=O 0.44
CC(NC(=O)CN1CCN(Cc2ccc(Cl)cc2)C1=O)c1ccc2c(c1)OCCO2 (stereo not drawn) 0.67
CC(C)OCCCNC(=O)C1CC(=O)N(C2CCCCCCC2)C1 (stereo not drawn) -1.25
O=C1CSC(c2cccc(F)c2)N1c1ccccc1F (stereo not drawn) -0.93
Cc1noc(C)c1COC(=O)Cn1c(C)nc2ccccc21 -1.33
c1ccc(-c2noc(-c3cccs3)n2)nc1 -0.18
O=C1CCC(Cc2ccccc2)N1 (stereo not drawn) 0.78
COCc1cc(C)nc(SCC(=O)Nc2cccc(C)c2)c1C#N 1.36
COc1ccc(/C(O)=C2/C(=O)C(=O)N(c3nc(C)c(C)s3)C2c2ccco2)cc1 (stereo not drawn) -0.46
Cn1nc(-c2ccc(N3CCOCC3)c(NC(=O)c3ccccc3)c2)c2ccccc2c1=O -0.07
Cc1ccc2c(c1)NCC(C(=O)NC1CCC(C)CC1)O2 (stereo not drawn) 0.12
Cc1c(C(=O)NCC2CCCO2)sc2nc(-c3ccccc3)cn12 (stereo not drawn) 0.86
COc1cccc(-c2nn(C)c3sc(C(=O)N4CCN(c5ccccc5)CC4)cc23)c1 -0.13
O=C(NCc1cn2ccsc2n1)Nc1ccc(Cl)cc1 -0.25
COCCN1Cc2cccc(C(=O)Nc3ccccc3OC)c2C1=O -0.41
Cc1cc(C)c(C)c(S(=O)(=O)Nc2ccc(O)cc2)c1C -1.62
Cn1c(=O)cc(OCCCC(=O)N2CCN(Cc3ccc4c(c3)OCO4)CC2)c2ccccc21 -0.06
Oc1ccc(Cl)cc1/C=N/c1nc2ccccc2[nH]1 -0.26
CCOC(=O)C1CCCN(C(=O)CN(c2ccc(OC)cc2)S(=O)(=O)c2c(C)noc2C)C1 (stereo not drawn) -0.04
CCCOc1ccc2c3c(c(=O)oc2c1OCCC)CCC3 -0.02
O=C(Cc1c(F)cccc1Cl)N1CCN(C(=O)c2ccco2)CC1 0.71
O=C(O)C1C2C=CC(C2)C1C(=O)N1CCN(CCO)CC1 (stereo not drawn) 0.43
O=C(NC1CCCCC1)N1CCc2[nH]c3ccccc3c2C1 0.65
CCCOc1ccc(Cn2c(O)cc(=O)[nH]c2=O)cc1 0.4
O=C(CC1OC(=O)c2ccccc21)NC1CCCCC1 (stereo not drawn) -0.53
CSc1sc(C)cc1C1C(C#N)=C(N)N(c2cccnc2)C2=C1C(=O)CCC2 (stereo not drawn) 0.7
COc1ccc(S(=O)(=O)N2CCN(c3ncnc4c(-c5ccccc5)nsc34)CC2)cc1 -0.64
CC(=O)Nc1cccc2c1[n+]([O-])c(C)c(C)[n+]2[O-] 1.06
CC(=O)N1C(=O)C2(Nc3ccccc3N2)c2ccccc21 -0.34
CCOc1ccccc1Oc1cn[nH]c1-c1ccc(OC)cc1O -0.64
CCCn1c(O)c(CN2CCCC(C)C2)c(C)c(C#N)c1=O (stereo not drawn) -0.51
O=C(O)C1CC(=O)N(Cc2cccnc2)C1 (stereo not drawn) -0.77
CCC(C)(NC(=O)c1ccccn1)C(=O)NC1CCCCC1 (stereo not drawn) 0.53
Cc1cc(=O)n2c3c(cccc13)CCC2 -0.73
COC(=O)c1cc(NC2c3ccccc3C(=O)N2c2ccc(Cl)cn2)cc(C(=O)OC)c1 (stereo not drawn) -0.39
c1ccc(-c2nnc3n2NC(c2ccc4c(c2)OCO4)S3)cc1 (stereo not drawn) -0.39
CCOC(=O)Cn1c(CN(Cc2ccccc2)Cc2ccccc2)nc2c1c(=O)[nH]c(=O)n2C 1.45
COc1ccccc1N=C1SC(C)CN1C(=O)C1CCC1 (stereo not drawn) -0.3
CCCS(=O)(=O)N1CCCC(C(=O)N2CCN(c3ccccc3)CC2)C1 (stereo not drawn) 0.81
CC(C)CCNC(=O)CN(C(=O)Cn1nnc(-c2ccc(F)cc2)n1)C1CCCC1 -0.44
CCOC(=O)N1CCC(NC(=O)c2ccc3nc(N4CCOCC4)sc3c2)CC1 -0.98
Cc1nnc(SCC(=O)Nn2cnnc2)s1 0.2
O=C(Nc1nnc(-c2ccc(Cl)cc2)o1)c1ccccc1Br 2.56
COCCn1c(CN(Cc2ccccc2)Cc2ccccc2)nc2c1c(=O)n(C)c(=O)n2C 0.73

Source: PubChem BioAssay AID577 (University of Pittsburgh Molecular Library Screening Center, 2007)
